Shown is part of a subset that was picked to be rich in hits.
TDP1 inh: inhibitors of human tyrosyl-DNA phosphodiesterase TDP1; recombinant TDP1, AlphaScreen DNA substrate cleavage; Potency, µM (top dose mostly 130 µM), without a hit: at the highest dose activity change, negative = inhibition, hits mostly inhibitors; 350,000 tested, 0.28% active; further: nearly all actives have a fitted effect of over 40% in size
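Steps: enzyme plus compound, 15 min RT; add biotin/phosphotyrosine-FITC oligonucleotide (15 nM final), react 5 min; add donor/acceptor beads (10 ug/ml final), 10 min; read AlphaScreen. Tdp1 at 1 nM final.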
APEX1 inh: inhibitors of human APE1 endonuclease | P27695 | Potency, µM (doses to about 65.8 µM), inactives show at the top dose activity change, negative = inhibition, most hits filed as inhibitors | 350,000 tested, 0.35% active | recombinant APE1, TAMRA/BHQ-2 abasic DNA cleavage fluorescence | AID 2517;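 further: plate controls were vehicle for no effect and reference inhibitor for full effect; nearly all actives have a fitted effect of over 55% in size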
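Activity was derived from the fluorescence gain between first and third kinetic reads (60 s intervals, ex 525/em 598 nm) after 50 nM THF-abasic TAMRA/BHQ-2 duplex was added to 0.75 nM APE1 preincubated 15 min with compound.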
L3MBTL1 inh: blocks human L3MBTL1; 230,000 tested, 0.66% active; Q9Y468; AID 485360; Potency, µM (titrated, usually from 57.1 µM), without a hit: top-dose activity, negative = inhibition, usual class: inhibitors; AlphaScreen L3MBTL1–H3K9me1 peptide binding; further: nearly all actives have a fitted effect of over 60% in size
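First, the protein-peptide complex forms for 30 min at room temperature (L3MBTL1 50 nM, biotinylated H3K9me1 peptide 75 nM). Next, compounds are pin-transferred and incubated 30 min. Finally, AlphaScreen beads are added and read after 30 min.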
BLM helicase inh: Bloom syndrome helicase (human) inhibition; recombinant BLM DNA unwinding, fluorescence dequenching; 350,000 tested, 0.2% active; Potency, µM (titrated, usually from 56.1 µM), inactives show top-dose activity change, negative = inhibition, most hits filed as inhibitors; P54132; AID 2528;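 further: plate controls were vehicle for no effect and no enzyme for full effect; nearly all actives have a fitted effect of over 35% in size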
RECQ1 inh-1: RECQ1 (human) helicase inhibition | AID 2549 | P46063 | RECQ1 DNA unwinding, red fluorescence kinetic read | 240,000 tested, 0.54% active | Potency, µM (highest dose often 57.3 µM), without a hit: top-dose activity, negative = inhibition, actives largely listed as inhibitors;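 further: plate controls were vehicle for no effect and no enzyme for full effect; nearly all actives have a fitted effect of over 30% in size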
Target sequence (P46063 whole entry, looked up): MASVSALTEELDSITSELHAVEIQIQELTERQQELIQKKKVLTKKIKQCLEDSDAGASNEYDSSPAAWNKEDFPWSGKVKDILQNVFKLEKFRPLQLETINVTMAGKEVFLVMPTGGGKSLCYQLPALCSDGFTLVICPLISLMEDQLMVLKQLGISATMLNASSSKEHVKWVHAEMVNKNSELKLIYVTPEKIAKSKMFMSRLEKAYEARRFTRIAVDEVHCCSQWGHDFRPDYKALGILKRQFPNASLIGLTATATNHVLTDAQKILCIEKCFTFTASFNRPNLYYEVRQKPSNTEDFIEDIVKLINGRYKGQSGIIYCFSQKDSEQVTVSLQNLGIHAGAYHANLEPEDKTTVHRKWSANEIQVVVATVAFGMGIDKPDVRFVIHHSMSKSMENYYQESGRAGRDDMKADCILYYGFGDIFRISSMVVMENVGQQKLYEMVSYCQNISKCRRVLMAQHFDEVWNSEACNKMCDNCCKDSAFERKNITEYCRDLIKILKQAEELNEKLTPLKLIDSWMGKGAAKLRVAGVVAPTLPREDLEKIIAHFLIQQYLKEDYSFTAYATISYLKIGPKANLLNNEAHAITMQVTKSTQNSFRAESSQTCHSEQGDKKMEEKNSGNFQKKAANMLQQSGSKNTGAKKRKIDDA
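RECQ1T1 50 nM; forked duplex (20 bp + 30-nt ss tails) 200 nM, ATP 2 mM final; pH 8.0, 2 mM MgCl2, 2.5 ug/ml poly(dI-dC); 15 min compound preincubation; discontinuous kinetic read over 2 h at RT.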
KDM4E inh: JMJD2E (human) inhibition; B2RXH2; JMJD2E catalytic domain, FDH-coupled NADH fluorescence (FDH is formaldehyde dehydrogenase); Potency, µM (titrated, usually from 57.1 µM), for inactives: at the highest dose activity change, negative = inhibition, usual class: inhibitors; 230,000 tested, 1.6% active; AID 2147; active means well fitted inhibition curve with a large enough effect, not every such curve was filed as active; inconclusive means small, poorly fitted or top-dose-only effect, or another doubt; inactive means no such curve, though single readings can be large or run the other way;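 further: 0% = wells with enzyme and -100% = buffer wells without enzyme; nearly all actives have a fitted effect of over 50% in size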
RECQ1 conf: confirmation of human RECQ1 helicase inhibitors | shares compounds with RECQ1 inh-1 | RECQ1 helicase DNA unwinding, fluorescence | Potency, µM (top dose mostly 229 µM), inactives show top-dose activity change, negative = inhibition, most hits filed as inhibitors | 610 tested, 28% active | AID 2708; further: nearly all actives have a fitted effect of over 45% in size
ADP FP counter: counter-screen for RECQ1 inhibitors: ADP displacement; ADP fluorescence polarization displacement counterscreen; 530 tested, 27% active; shares compounds with RECQ1 inh-1; Potency, µM (top dose mostly 228 µM), inactives show top-dose activity change, negative = inhibition, most hits filed as inhibitors; further: nearly all actives have a fitted effect of over 45% in size
RECQ1 inh-2: confirmation of human RECQ1 helicase inhibitors | shares compounds with RECQ1 inh-1 | recombinant RECQ1 DNA unwinding, red fluorescence | Potency, µM (titrated, usually from 119 µM), inactives show top-dose activity, negative = inhibition, hits mostly inhibitors | 1,100 tested, 15% active; further: nearly all actives have a fitted effect of over 50% in size
Active calls of the source: *; i = inactive; u = inconclusive; x = no result shown; + = active, no number; [ ] = dose if it differs, or a comment. Unless noted, the call rests on the fitted dose curve; in most records, active means well fitted curve in the direction sought with a large enough effect; inconclusive means small, poorly fitted or top-dose-only effect, or another doubt; inactive means no such curve, though single readings can be large; an effect the other way counts as inactive or inconclusive. Unless noted, on the % scale 0 is the no-effect control and ±100 the full control effect; potency means the concentration at half of the fitted maximal effect.

SMILES	TDP1 inh	APEX1 inh	L3MBTL1 inh	BLM helicase inh	RECQ1 inh-1	KDM4E inh	RECQ1 inh-2	others
CCOC(=O)C1CCCN(C(=O)C2CCN(S(=O)(=O)c3c(C)noc3/C=C/c3ccc(C)cc3)CC2)C1 (stereo not given)	1%	x	x	-5%	x	x	x
COC(=O)c1cc2ccccc2oc1=O	-2%	1%	x	-1%	-9%	u	x
CC(C)(C)[C@@H]1C=C(C(=O)NCc2ccccc2)O[C@H](OCc2ccc(CO)cc2)C1	4%	16%	9%	-5%	u	-1%	x	RECQ1 conf=6%[114 µM];ADP FP counter=u
O=[N+]([O-])c1ccc(-c2c(O)c3ccccc3c3nc4ccccc4nc23)cc1	0%	9%	x	-13%	25µM*	3%	x	RECQ1 conf=9%[114 µM];ADP FP counter=u
O=S(=O)(c1ccc(Cl)c(NC(=S)N/N=C/c2ccc(O)cc2)c1)N1CCOCC1	8%	-7%	-16%	-6%	-7%	u	x
CCOC(=O)c1cc2c(ccn2C)n1Cc1ccccc1Cl	7%	3%	u	-4%	-6%	u	x
CCCCNC(=O)c1ccc(Cn2c(=S)[nH]c3c([nH]c4ccc(OC)cc43)c2=O)cc1	-1%	0%	2%	0%	-5%	u	x
CCOc1ccc(S(=O)(=O)NCCSCc2ccco2)cc1	0%	6%	x	-8%	-10%	-1%	x
CC(C)[C@H](NC(=O)[C@@H]1CSC2c3ccccc3C(=O)N21)C(=O)NCc1ccco1 (stereo not given in full)	3%	6%	x	-1%	x	x	x
COCCn1c(N)c(C(=O)NCC2CCCO2)c2nc3ccccc3nc21 (stereo not given)	2%	u	9%	u	u	u	-10%
COc1cccc2sc(NN)nc12	9%	-4%	x	-13%	i	u	x
Cc1ccc(O)c(NC(=O)c2noc3c2CCCC3)c1	0%	x	x	-4%	x	x	x
CC1=NN(c2nc(-c3ccc(F)cc3)cs2)C(=O)C1	14%	-1%	8%	-7%	-20%	-1%	x
Nc1ccc(C(=O)OCC(=O)N2c3ccccc3Sc3ccccc32)cc1[N+](=O)[O-]	3%	-7%	-4%	-11%	28µM*	0%	-10%
COc1ccc(CN2C(=O)c3ccc(C(=O)O)cc3C2=O)cc1	x	7%	x	-2%	x	x	x
O=C(CSc1nc(-c2ccc(F)cc2)cs1)NC(=O)NCc1ccco1	-2%	-11%	-25%	-12%	35µM*	-1%	u
CNc1ccc(/C=C(\CCC(=O)O)c2nc3ccccc3s2)cc1[N+](=O)[O-]	-8%	35µM*	-12%	-29%	35µM*	3%	32µM*
CN1/C(=C\C=C2/SC(=S)N(CC(=O)O)C2=O)C(C)(C)c2ccccc21	5%	25µM*	-24%	14µM*	25µM*	-7%	x	RECQ1 conf=40µM*;ADP FP counter=3.2µM*
O=C(COC(=O)Cc1ccccc1F)Nc1cccc(S(=O)(=O)NC2=NCCCCC2)c1	-1%	2%	-3%	-2%	1µM*	-1%	-4%	RECQ1 conf=13%[114 µM];ADP FP counter=9%[91.9 µM]
CC(=O)N(C)/C=C1\Sc2ccccc2C1=O	-8%	0%	-3%	-2%	u	-5%	-15%
Cc1ccc(-n2c(Cc3cccn3C)nnc2SCC(=O)NCc2ccco2)cc1	8%	-5%	u	1%	22µM*	-20%	-15%	RECQ1 conf=-9%[114 µM];ADP FP counter=14%[91.9 µM]
O=C(O)CN(CC(=O)O)Cc1cc2c(-c3ccccc3C(=O)O)c3cc(CN(CC(=O)O)CC(=O)O)c(=O)cc-3oc2cc1O	u	x	x	16µM*	28µM*	4µM*	x	RECQ1 conf=112µM*;ADP FP counter=0.14µM*
O=C(O)c1ccc(NS(=O)(=O)c2ccc3c(c2)C2C=CCC2C(c2ccccc2F)N3)cc1 (stereo not given)	x	u	7.9µM*	7%	u	-23%	-14%
O=C1CSC(=S)N1/N=C/c1ccc(O)c(O)c1O	u	0.35µM*	1.1µM*	u	2.2µM*	2.2µM*	x	RECQ1 conf=u
CC(C)CC(=O)Nc1ccc(C(=O)Cn2nc(C(=O)O)c3ccccc3c2=O)cc1	-1%	5%	x	-4%	1%	2%	x	RECQ1 conf=5%;ADP FP counter=20%
SMILES	TDP1 inh	APEX1 inh	L3MBTL1 inh	BLM helicase inh	RECQ1 inh-1	KDM4E inh	RECQ1 inh-2	others
OC[C@H]1O[C@@H](n2cnc3c(NCc4ccccc4)ncnc32)[C@H](O)[C@@H]1O	14%[56.1 µM]	0%	x	0%	0%	3%	x
COc1cccc(=O)c2c(C)n(C)c(C)c12	-13%	-9%	u	-18%	u	-21%	-21%
O=C1CC(Nc2ccc(N3CCOCC3)cc2)C(=O)N1c1cccc(C(F)(F)F)c1 (stereo not given)	8%	-4%	u	2%	u	u	-8%
CC12C(=O)N(c3cccc4cccnc34)C(=O)C1C1C=CC2C1 (stereo not given)	4%	1%	x	2%	9%	-2%	x
COc1ccc(C2Nc3ccccc3C(=O)N2Cc2ccccc2)cc1COc1ccc(C#N)cc1 (stereo not given)	0%	x	x	x	x	x	x
CC1=Nc2ccccc2/C1=C/c1nc(-c2ccc(C)s2)oc1O	5%	-12%	-2%	-7%	u	u	u
COc1ccc(-n2c(Cc3cccn3C)nnc2SCC(=O)Nc2ccc(C(C)=O)cc2)cc1	10%	-9%	x	-7%	22µM*	-20%	-4%
O=C(NCc1ccco1)[C@@H]1CSC2c3ccccc3C(=O)N21 (stereo not given in full)	0%	-11%	x	-22%	u	5%	u
CN1CC(O)C2=CC(=O)C(=O)C=C21 (stereo not given)	u	0.4µM*	x	x	2.8µM*	x	x	RECQ1 conf=+;ADP FP counter=10µM*
Cc1nn(CC(=O)NC2C(=O)N3C(C(=O)O)=C(CSc4nnnn4C)CSC23)cc1Br (stereo not given)	x	u	x	4%	-8%	-7%	x	RECQ1 conf=1%;ADP FP counter=u
COc1ccc(CN(C(=O)c2ccc(-c3ccccc3)[nH]2)C(C(=O)NCC2CCCO2)c2ccc(C)o2)cc1 (stereo not given)	5%	6%	-17%	-12%	25µM*	u	-12%

Bioassay records: PubChem BioAssay, National Center for Advancing Translational Sciences (NCATS)
